In the library only some 6.9% were active in any assay of this set; here they are far more common.
M1 antagonist – M1 muscarinic receptor (rat) antagonism; P08482; hit rate 3.4% among 64,000; B-score at 10 µM; AID 628; CHO-M1 cells, Fluo-4 calcium, ACh EC80 antagonist mode; hits give low values;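 active = calcium fluorescence response, raw or row-and-column corrected B-score, differing from the plate sample mean either way at a set confidence level, mostly lower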
FXIa mix inh – blocks human factor XIa in pooled compound mixtures. hit rate 0.19% among 62,000. P03951. purified FXIa, fluorogenic substrate. AID 680. inhibition, % at 5 µM;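 note: each value is inhibition by a whole ten-compound pool holding the compound; 0% = enzyme with no mixture and 100% = wells lacking enzyme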
Target sequence (P03951 19-387 limits assumed): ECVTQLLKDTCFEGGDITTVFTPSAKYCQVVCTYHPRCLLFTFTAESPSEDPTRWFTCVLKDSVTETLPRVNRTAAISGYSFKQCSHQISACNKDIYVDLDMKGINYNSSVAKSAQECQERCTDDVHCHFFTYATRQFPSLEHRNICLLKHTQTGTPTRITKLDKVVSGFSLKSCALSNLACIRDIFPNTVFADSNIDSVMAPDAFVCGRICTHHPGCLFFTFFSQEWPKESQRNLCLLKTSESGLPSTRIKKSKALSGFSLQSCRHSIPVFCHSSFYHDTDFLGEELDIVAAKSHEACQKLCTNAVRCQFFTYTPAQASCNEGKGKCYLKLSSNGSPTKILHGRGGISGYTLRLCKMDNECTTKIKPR
Target sequence (P03951 388-625 limits assumed): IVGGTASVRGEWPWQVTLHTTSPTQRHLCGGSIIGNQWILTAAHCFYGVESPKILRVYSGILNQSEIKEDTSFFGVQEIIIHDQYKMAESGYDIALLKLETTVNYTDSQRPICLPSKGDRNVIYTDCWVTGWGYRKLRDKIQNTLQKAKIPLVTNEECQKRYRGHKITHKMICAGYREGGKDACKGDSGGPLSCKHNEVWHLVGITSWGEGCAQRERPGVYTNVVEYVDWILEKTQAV
JNK3 inh – blocks human JNK3 kinase activity | P53779 | purified JNK3 kinase activity, HTS | inhibition, % at 8 µM | hit rate 0.61% among 60,000 | AID 746; in the data active = inhibition above about 17%;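 note: 0% = DMSO and 100% = reference inhibitor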
Her2 expr inh – Her2 kinase expression inhibition | P04626 | SKBR-3 HER2 protein level, AlphaScreen, 18-24 h; hits give low values | hit rate 0.69% among 65,000 | HER2 level % of control, % at 10 µM;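 active = HER2 level under 5% of the carrier-only control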;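 note: 100% = DMSO carrier and 0% = 500 nM PU-H71 HSP90 inhibitor; lower value means stronger loss of Her2 protein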
FXIIa mix inh – blocks human factor XIIa in pooled compound mixtures. P00748. purified FXIIa, fluorogenic substrate. inhibition, % at 5 µM. hit rate 0.2% among 62,000. AID 684;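 note: 0% = enzyme without compound and 100% = no enzyme blank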
M1 agonist – activates the M1 muscarinic receptor | B-score at 10 µM | CHO-M1 cells, Fluo-4 calcium fluorescence, agonist mode; hits give high values | AID 626 | hit rate 3% among 64,000;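 active = fluorescence rise, raw or as B-score row- and column-corrected plate score, outside the 99.7% band of its plate's samples, either direction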
M1 antag confirm – M1 muscarinic receptor (rat) antagonism, confirmed. shares compounds with M1 antagonist. CHO-M1 cells, Fluo-4 calcium, ACh EC80 antagonism; hits give low values. calcium response (max-min fluorescence) at 10 µM. hit rate 43% among 1,700;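 active = calcium response below the same-plate mean of wells given acetylcholine alone at its 80%-effect dose, minus 3 SD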;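 note: raw fluorescence intensity difference in arbitrary instrument units and not normalized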
mGluR4 antag – acts on human mGluR4 in M1 antagonist selectivity test | hit rate 0.9% among 1,700 | fluorescence response (max-min) at 10 µM | shares compounds with M1 antagonist | CHO-mGluR4 calcium flux, Fluo-4 fluorescence, glutamate EC80; hits give low values;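 active = fluorescence response below the plate's average for near-maximal glutamate wells, less 3 SD of those wells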;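 note: raw unnormalized fluorescence span taken in the window right after glutamate addition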
* marks the source's active call; other numbers are inactive results; . = no result shown. Cut-off read from the data, not from the text of the source, unless noted: active = inhibition above about 20% (passing the limit was not always enough); inactive = the rest.

SMILES	M1 antagonist	FXIa mix inh	JNK3 inh	Her2 expr inh	FXIIa mix inh	M1 agonist	M1 antag confirm	mGluR4 antag
O=C(OCc1nnc(-c2ccccc2)o1)C1CCN(S(=O)(=O)c2cccs2)CC1	1.2	0	0	97	13	-1	.	.
CCN(CC)CCCNC(=O)c1cc2c(=O)n(C)c3ccccc3c2n1C	-1.8	3	1	97	2	0.41	.	.
Cc1ccc(S(=O)(=O)NCCCOC(=O)Nc2ccncc2)cc1	0.027	-4	-1	122	9	0.34	.	.
COc1ccc(S(=O)(=O)N(C)c2ccc(OCC(=O)Nc3cc(C)on3)cc2)cc1	-2.8*	-7	-1	106	-1	-0.64	604	218
CCN1C(=O)/C(=C\N2CCCCCC2)SC1=S	-8.7*	1	-9	87	3	-2.1	16*	220
O=C(CN1CCCC(O)C1)N1c2ccccc2Sc2ccc(C(F)(F)F)cc21 (stereo not given)	-11*	7	-5	47	26	0.41	16*	227
Cc1ccc(-c2nn(CC(=O)NCCN3CCOCC3)c(=O)c3ccccc23)cc1	-2.5*	7	5	100	12	1.9	657	220
COc1ccc(-c2nn3c(-c4ccco4)nnc3s2)cc1OC	0.02	7	1	150	0	1	.	.
CCOC(=O)C(C)n1cnc2c(cnn2-c2ccc(Cl)cc2)c1=O (stereo not given)	-0.41	1	1	179	-10	4.2	.	.
Cc1ccc(NC(=O)NC2CCCCC2)cc1Cl	-1.1*	13	-4	91	0	-0.67	524	202
O=S(=O)(c1ccccc1Cl)N1CCCC(c2nc(-c3cccnc3)no2)C1 (stereo not given)	0.49	-3	-9	149	1	-0.22	.	.
CCOC(=O)CCc1nc2ccccc2[nH]c1=O	0.063	5	1	94	-12	0	.	.
Cc1c(NC2=C(Cl)C(=O)N(c3ccccc3)C2=O)c(=O)n(-c2ccccc2)n1C	-6.3*	9	-7	91	7	-0.36	151*	195
Cc1cc(C)c(NC(=O)C2CSCCS2)c(C)c1 (stereo not given)	1.1	-1	-1	91	3	-0.68	.	.
N#CCSc1nc2scc(-c3cccs3)c2c(=O)n1CCc1ccccc1	-3.3*	.	5	56	.	0.49	675	167
COCCCn1c(C)nc2c(c1=O)c1nc3ccccc3nc1n2CCc1ccccc1	-0.032	7	-6	86	3	2.1	.	.
Cn1cc(CN2CCN(c3ccccc3)CC2)c2ccccc21	-4.3*	19	.	84	-11	-0.63	459*	191
CC(C)(C)c1ccccc1OCC(=O)NCCC(=O)O	-2.8*	0	5	116	-2	-0.73	673	237
Cc1ccc2cc3cc(C(=O)NCCCN4CCc5ccccc5C4)oc3nc2c1	-3.4*	8	-2	94	3	-0.13	518	235
COc1nc(NC(C)=O)nc(C)c1Br	-10*	-4	.	124	0	0.014	598	257
CCCC(=O)Nc1ccc2oc(-c3cccnc3)nc2c1	-2.4*	-18	6	81	-4	-0.17	582	229
COc1ccc(NCc2nnc(SCC#N)n2-c2ccccc2OC)cc1	1.9	13	6	38	2	0.48	.	.
Cc1ccc(C)c(S(=O)(=O)C(C#N)c2nc3ccccc3nc2N2CCCC2)c1 (stereo not given)	-0.21	-3	-2	59	1	-1	.	.
CCOC(=O)CSC1=C(C#N)C(=O)NC2(CCCCC2)S1	0.27	5	-4	98	9	0.3	.	.
Cc1ccc(CNC(=O)CN(C)S(=O)(=O)c2cccc3cccnc23)cc1	-0.77	6	-1	66	6	-0.85	.	.
SMILES	M1 antagonist	FXIa mix inh	JNK3 inh	Her2 expr inh	FXIIa mix inh	M1 agonist	M1 antag confirm	mGluR4 antag
CCOc1ccc(C2N(c3ccc(F)cc3)C(=O)C3CCCN32)cc1OC (stereo not given)	-0.76	7	-3	104	-11	-1.2	.	.
COc1ccccc1-n1nnnc1SCc1cc2c(cc1Br)OCO2	0.083	6	-2	69	-4	0.0049	.	.
CCC1Oc2ccccc2N(CC(=O)NCCN2CCc3ccccc3C2)C1=O (stereo not given)	-1.7*	2	-8	108	4	-1.4	583*	198
O=C(C1CCN(c2nnc(N3CCCC3=O)s2)CC1)N1CCN(Cc2ccc3c(c2)OCO3)CC1	-0.31	7	3	70	-15	-1.4	.	.
COC(=O)CSc1nc2sc3c(c2c(=O)n1C1CCCCC1)CCN(C)C3	-2.7*	5	3	72	-15	-2.7*	486*	261
O=S(=O)(CCN(CCS(=O)(=O)C(F)(F)F)CC1CCCO1)C(F)(F)F (stereo not given)	-0.024	7	-3	20	7	0.37	.	.
CCCN(CCC)CCCNC(=O)c1cc2c(=O)n(C)c3ccccc3c2n1C	-4.4*	6	4	87	13	0.052	441*	243
O=S1(=O)CC=C(CSc2nc3ccccc3[nH]2)C1	-2.3*	5	-4	100	-14	0.056	566	201
COCCCNCCOc1cc(C(C)C)ccc1C	-2.3*	-3	-3	107	6	-0.14	554	237
CCOC(=O)C1CCN(C(=O)c2cc3cc4cc(OC)ccc4nc3o2)CC1	-3.2*	-5	5	115	-15	5.1	432*	196
CCOC(=O)Nc1ccc2c(c1)Sc1ccccc1N2C(=O)CCN1CCOCC1	-3.5*	-2	-1	84	3	1.4	317*	257
COc1ccc(C(=O)CSc2nc3nc(C)cc(C)c3c(=O)[nH]2)cc1OC	-0.0067	4	-2	108	3	1.1	.	.
CCN(CC)CCNC(=O)c1cc2c(-c3ccc(Cl)cc3)nn(C)c2s1	-2.9*	-1	6	95	-16	-0.55	444	205
CCN(CC)CCCn1c(C)cc2c(c1=O)C(c1cc(OC)c(OC)cc1OC)C(C#N)=C(N)O2 (stereo not given)	-11*	5	4	90	-16	-0.41	279*	253
COC(=O)c1ccccc1NC(=O)N1CCN(C/C=C/c2ccccc2)CC1	-4.1*	-1	-1	110	5	0.12	507	238
COCCn1c(-c2ccc(Cl)cc2)cnc1SCC(=O)NCc1cccs1	-0.039	1	7	253	6	0.76	.	.
